The record followed here is ChEMBL document CHEMBL4513216, “Probing the Open Global Health Chemical Diversity Library for Multistage-Active Starting Points for Next-Generation Antimalarials” (ACS Infect Dis, 2020).

Screen size: about 69,000 compounds; about 8,600 (12%) showed an effect of 50% or more. For the sample, strong results were picked, then their nearest neighbours and some compounds at random.

The test system of the assay is Plasmodium berghei. As to the kind of experiment: Screen against P. berghei liver stage (PbLuc), transformed with Luciferase, at 10uM. Particulars: tested at 10 uM. The class given is functional, HepG2.
Take `COC(=O)c1ccc(OC)c(Cn2cc(N)cn2)c1`: the INHIBITION came out at 18.9%. Then `CC(C)c1noc(CCNC(=O)NCC2COc3ccccc3O2)n1` (stereo not given), with 7.24%; and `CC(C)N1CCC(C(=O)NC[C@H]2CCc3ccccc3O2)CC1`, with 61.5%; and `CSCCC(=O)N1CCC(CCC(=O)NCC2CCCO2)CC1` (stereo not given), with 8.51%. Under `O=C(COCc1ccccc1Cl)N1CCN(c2cnccn2)CC1` stands -9.51%.

With `Cc1c(NCCO)cccc1OC1CCCC1`, the INHIBITION was found to be -64.6%.

For the compound `Cc1cnn(CC2CCCN2c2ncnc3ccccc23)c1` (stereo not given), the INHIBITION turned out to be 75.9%. Under `CN(C)[C@@H]1CN(C(=O)CCc2ccccc2)[C@@H]2CCCO[C@H]12` stands 8.66%; under `O=C(Cn1ccc2ccc(Cl)cc21)/N=c1\[nH]nc(C2CCCO2)s1` (stereo not given), 39.7%.

Regarding `CC(C)N1CCc2c(c(COc3cncnc3)nn2CC2CC2)C1`, the INHIBITION turned out to be 2.4%. Consider `COc1ccc(C)cc1-c1[nH]c2ccccc2c1C(=O)O`, for which the INHIBITION was 3.52%. Under `NCc1cn(CC2CCCN(C(=O)CC3=CCCCC3)C2)nn1` (stereo not given) stands 58.5%; under `Cc1nc(CSCCC(=O)NCc2ccc(N(C)C)cc2)cs1`, -58%. Then `COCC1c2c(cnn2CC2CC2)CCN1Cc1cc(C)on1` (stereo not given), with 47.1%; and `Cc1ccc(C)c(NC(=O)c2cc(S(=O)(=O)N3CCSCC3)c[nH]2)c1`, with 32%. Under `COc1ccc(/C=C/CN2C[C@@H]3CC[C@H]2CN(S(=O)(=O)N(C)C)C3)cc1` stands 38.6%; under `Cc1ccc(N(CC(=O)N2CCCCC2)C(=O)C2CCCO2)cc1` (stereo not given), -7.25%; under `NC(=O)c1cc(NC(=O)N2CCOCC2)ccc1F`, 33.5%. With `CC(C)Nc1nc(N2CCCC2)nc2c1CN(C(C)C)CC2`, the INHIBITION was found to be 61.8%.

In the case of `Cc1nc(CN2CCC3(CC2)CCN(C(=O)c2cscn2)C3)cs1`, the INHIBITION is 75.4%.

Consider `CCNc1ncc(C(=O)NC(CC)c2ccnn2C)cn1` (stereo not given), for which the INHIBITION stood at 48.2%. Regarding `CN(C)C(=O)CN1C[C@H]2CC[C@@H](C1)N(Cc1cccc(Cl)c1Cl)C2`, the INHIBITION came out at 61.8%. Then `CCOc1ccc(NCC(=O)NCC(=O)N2CCCC2)c(C(F)(F)F)c1`, with 16.5%; and `O=S(=O)(C1CC1)N1CCc2c(CN3CCOCC3)cncc2C1`, with 12.6%. For the compound `O=C(C1CC(c2ccccc2)=NO1)N1CCCCc2ccccc21` (stereo not given), the INHIBITION was found to be -15%. Then `O=C(CN1CCCS1(=O)=O)Nc1ccc(OC2CCCC2)c(Cl)c1`, with -6.94%; and `Nc1nccnc1C1CN(C(=O)c2cnc(C3CC3)nc2)CCO1` (stereo not given), with 26.8%; and `CCNc1ncc(CN2CCOC(Cc3cccc(OC)c3)C2)cn1` (stereo not given), with 15.2%. Then `COCC(C)(C)NC(=O)CC(c1ccccc1)C(F)(F)F` (stereo not given), with 29.4%; and `COCCN1CCC(CNC(=O)c2cc(C)cc(C)c2)C1` (stereo not given), with 58.3%; and `CN(Cc1ccco1)C[C@H]1OC[C@@H]2CCN(Cc3ccsc3)C[C@@H]21`, with 62.4%. Under `Nc1cc(-c2cc(O)cc(C(=O)O)c2)c2cc[nH]c2n1` stands 35.4%; under `CCCc1nc(CNc2nc(C)nc3oc(C)nc23)cs1`, 50.8%.

In the case of `Cc1ccc(CS(=O)(=O)N2CC[C@H]3[C@H]2CC(=O)N3C)cc1`, the INHIBITION was determined as 15.4%. Under `Cc1cc(C)nc(N2CCC(C(=O)Nc3n[nH]c(C(C)C)n3)CC2)n1` stands 24.7%.

With `Cc1cc(NC(=O)C(c2cccc(F)c2)N2CCOCC2)sn1` (stereo not given), the INHIBITION was -22.8%. Regarding `CC1CCN(C(=O)c2sccc2-n2cnnn2)CC1`, the INHIBITION was 20.3%.

For the compound `Cc1ccc([C@@H]2CN(S(=O)(=O)N(C)C)C[C@H]2N(C)C)cc1`, the INHIBITION was -11.1%. Under `CCN1CC2(CCN(C(=O)c3nc4cc(C)ccn4c3F)CC2)CC1=O` stands 7.65%; under `CCCc1cc(=O)[nH]c(-n2nc(C3CC3)cc2N)n1`, 94%; under `O=C(NCCCc1ccccn1)c1cn(CCN2CCNCC2)nn1`, -37.8%. Then `COc1ccc(CC2CN(C(=O)c3ocnc3C)CCO2)cc1` (stereo not given), with 46.4%; and `Cc1nc(CSCCC(=O)NCc2ccc(-n3cncn3)nc2)cs1`, with 16.8%. Take `Nc1ncnc2[nH]c(N3CCCCC3)nc12`: the INHIBITION is given as 4.12%. Under `Cc1ccc(C)c(NC(=O)Cn2nc(C)c(C#N)c2N)c1` stands 14.6%; under `CN(CCO)C[C@@H]1CN(C2CCN(c3ccccc3Cl)CC2)C[C@@H]1CO`, 55.2%; under `CCn1cc(CN2CCN(CC(O)c3ccc(C)cc3C)CC2)c(C)n1` (stereo not given), 28%. Then `O=C(c1ccc(CN2CCCC2)cc1)N1CCCC(n2cccn2)C1` (stereo not given), with 11.7%. Under `CN1CC=C(c2noc(CCC(=O)N3CCc4ccccc4C3)n2)CC1` stands 77.2%; under `COC(=O)CCC(=O)N1CCc2nc(C(=O)N3CCCCC3)sc2CC1`, 57.1%; under `O=S(=O)(C1CC1)N1CC[C@@H](OCC2CC2)[C@@H]1Cc1ccncc1`, 47.5%. Take `Cc1nn(C)c2nc(N3CCCC3c3nccs3)sc12` (stereo not given): the INHIBITION came out at 49.9%. Then `CCN(Cc1nc2c(cnn2C)c(=O)[nH]1)Cc1ccccc1Cl`, with -29.8%; and `COc1ccc(OC2CCN(C(=O)CCc3nc(Cl)n[nH]3)CC2)cc1`, with 28.4%. Under `COC(=O)c1ccc(OC)c(CN2CCN(CC(C)C)C(=O)C2C)c1` (stereo not given) stands -14.1%; under `COCCN1C[C@H](OCc2csc(C)n2)[C@H]2COC[C@H]21`, -41.4%. Under `CC(C)(C)c1cc(NC(=O)CNC2CCc3ncnn3C2)on1` (stereo not given) stands 48.4%; under `O=C(CSc1ccc(Br)cc1)NS(=O)(=O)c1ccc2c(c1)OCCO2`, 30.55%; under `COc1cccc(CN2CCC(CO)(Cc3ccc(Cl)cc3)CC2)c1O`, 85.4%. Take `COc1ccc(C(=O)N2CCCC(n3cncn3)C2)nn1` (stereo not given): the INHIBITION came to 8.64%. Under `Cc1cc(C)n(C2CN(CCC(=O)NC3CCCCC3)C2)n1` stands 25.6%.

On to `CN(Cc1cccc(C#N)c1)C(=O)C1CC(c2cccc(F)c2)=NO1` (stereo not given), for which the INHIBITION was 8.38%. Take `CC(c1cc(F)ccc1F)N(C)Cc1nc2c(cnn2C)c(=O)[nH]1` (stereo not given): the INHIBITION is on record as 16.34%. Then `Fc1ccc(Sc2ccccc2CNC2=NCCN2)cc1`, with 83.3%; and `Cc1nc(N2CCN(c3ccccc3)CC2)c2c(n1)c(C)nn2C`, with 25.1%; and `Cc1nn(C)c(Cl)c1S(=O)(=O)N(C)C`, with 12.3%.

Consider `O=C1CNc2ncnc(N3CCN(c4ccccc4F)CC3)c2N1`, for which the INHIBITION was found to be 59%. For `O=S(=O)(C1CC1)N1CCc2ncnc(N3CCCC3)c2CC1`, the INHIBITION was -17.7%. As for `Cc1cc(C(=O)NCCC(C)C)ccc1NS(C)(=O)=O`, the INHIBITION worked out at 65.6%.

Take `CN(C(=O)Cc1ccc2c(c1)OCCO2)C1CCCC1`: the INHIBITION is on record as -138%. In the case of `COc1cccc(CC(=O)N2CCC(c3ccn4nccc4n3)CC2)c1`, the INHIBITION was determined as 23.9%.

In the case of `Cc1noc(C)c1-c1nc(C2CCCN(C(=O)CCN)C2)ccc1CO` (stereo not given), the INHIBITION is listed as -10.2%.

For the compound `COc1ccccc1N1CCC(CNS(=O)(=O)c2cccc(C#N)c2)C1` (stereo not given), the INHIBITION worked out at -4.94%. Under `COc1cc(C2CC(=O)c3c(O)cc(O)cc3O2)ccc1O` (stereo not given) stands -17.1%; under `CN(c1ccncn1)C1CC2(CCN(C(=O)c3cccs3)C2)C1` (stereo not given), 42.1%.
